PrP UTR inh: suppresses PrP 5' UTR mRNA reporter expression; cell-based PrP 5' UTR mRNA reporter, plate reader; inhibition, % (test concentration not listed); actives 0.35% (n = 340,000); AID 488862; in the data active = inhibition above about 52%; also: 0 = median of the neutral control wells
ugtP null kill: compounds lethal to S. aureus RN4220 ugtP deletion mutant; OD600 growth, 16 h; growth inhibition, % (test concentration not listed); actives 0.54% (n = 330,000); AID 1259309; in the data active = growth inhibition above about 68%;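 also: plate controls were untreated wells for no effect and antibiotic for full effect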
CCHFV vOTU inh: CCHFV vOTU protease inhibition; Pep-AMC fluorescence; inhibition, % at 11.5 µM; actives 0.55% (n = 370,000); in the data active = inhibition above about 30%; also: 0% = vehicle wells with enzyme and 100% = no enzyme wells
PrPC TRFRET: inhibitors of human cell surface prion protein PrPC; P04156; TR-FRET read-out; inhibition, % at 13.8 µM; actives 0.43% (n = 370,000); in the data active = inhibition above about 24%; also: 0% = median of the test wells and 100% = reference compound wells
Sa RN4220 lethal: kills Staphylococcus aureus RN4220; AID 1259311; actives 0.33% (n = 330,000); inhibition, % (concentration not given with the values); S. aureus RN4220 growth, OD600, 16 h; in the data active = inhibition above about 85%;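 also: plate controls were untreated cells for no effect and reference antibiotic for full effect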
PfHsp40 yeast: rescue of PfHsp40-mediated yeast toxicity. AID 504582. actives 0.68% (n = 340,000). S. cerevisiae expressing PfHsp40, growth rescue, ATP luminescence. growth rescue, % at 12.5 µM; in the data active = growth rescue above about 28%, passing the limit was not always enough;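 also: yeast W303a lacking pdr1 and pdr3 grown in galactose medium; growth measured after three days at 30 °C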
The depositor's hits bear a star; . = no result shown. Shown are actives, neighbours in structure and some others; about 2.1% of the full set was active somewhere.

SMILES | PrP UTR inh | ugtP null kill | CCHFV vOTU inh | PrPC TRFRET | Sa RN4220 lethal | PfHsp40 yeast
CN1C(=O)C(=Cc2ccccc2OCCOc2ccc([N+](=O)[O-])cc2)C(=O)N(C)C1=O | -24 | -2 | 8 | -2 | 18 | 23
NC(=O)c1ccc(-c2noc(-c3cccc(Cl)c3)n2)cc1 | -48 | -1 | -5 | 1 | -8 | 2
CCOC(=O)[C@@H]1[C@H]2COc3cc(OC)ccc3[C@@H]2N2C(=O)N(c3cccc(C)c3)C(=O)[C@]12C | -6 | . | -6 | -6 | . | 65*
C(=Nc1nc2ccccc2n1CCN1CCCCC1)c1ccc2c(c1)OCO2 | . | 8 | . | . | 5 | .
CCOC(=O)C1C2COc3ccc(Br)cc3C2N2C(=O)CN(Cc3ccc(C)cc3)C(=O)[C@@]12C (stereo partly specified) | . | -28 | . | . | 5 | .
CNC(=O)c1[nH]cnc1C(=O)NC(CC(C)C)C(=O)OCc1ccccc1 (stereo unspecified) | . | -7 | . | . | 5 | .
CC(O)CNc1ncnc2nc[nH]c12 (stereo unspecified) | -20 | -1 | -11 | -1 | 2 | 2
Cc1c(C)c2cccnc2c2ncccc12 | 59* | 74 | . | . | 93* | 76*
Cc1ccc(C(C)C)c(OCc2nn(CC(=O)c3ccc(Cl)cc3)c3[n+]2CCCCC3)c1 | -10 | 99* | 10 | 9 | 100* | 0
Cc1ccc(C(=O)COC(=O)C2CCC2)cc1 | -22 | . | . | . | . | 2
CC(=O)C1=C(C)N(Cc2ccccc2)C(=O)NC1c1cccc(F)c1 (stereo unspecified) | . | 11 | . | . | 6 | .
C[C@@H]1CN([C@@H](C)CO)C(=O)c2cc(NC(=O)c3ccccc3)ccc2O[C@@H](C)CCCCO[C@@H]1CN(C)Cc1ccc(C(F)(F)F)cc1 | . | . | 42* | 6 | . | .
CCC(C)C1CNCCN1CCc1cc(C(F)(F)F)cc(C(F)(F)F)c1 (stereo unspecified) | . | -11 | . | . | 4 | .
CC(C)CC(NC(=O)c1nc[nH]c1C(=O)N1CCN(c2ccccc2)CC1)C(=O)OCc1ccccc1 (stereo unspecified) | . | 1 | . | . | 6 | .
COc1cc(C=NNc2cccc(C)c2)cc(Br)c1O | . | 96* | . | . | 54 | .
O=C1CCCN1CCC1CCN(C(=S)Nc2ccc(F)cc2)CC1 | 6 | 4 | -2 | 0 | 2 | 99*
O=C(NNC(=O)c1cc2ccccc2cc1O)Nc1ccccc1F | -25 | -8 | 7 | -4 | 7 | 120*
O/N=C(\c1ccc(Cl)cc1Cl)c1ncc(C(F)(F)F)cc1Cl | -14 | . | 16 | 8 | . | 380*
COC(=O)c1cccc(C23CC4(C2)C(CN(Cc2cccnc2)C4c2ccccc2)C3c2ccc(Cl)nc2)c1 (stereo unspecified) | . | -1 | . | . | -3 | .
O=C(C1=CC(C2CCCCC2)CC(OCCCCO)O1)N1CCN(Cc2ccccc2)CC1 (stereo unspecified) | . | 3 | . | . | 2 | .
COc1ccc(-c2n(CC(=O)OC3CC(C)CCC3C(C)C)c3ccccc3[n+]2C)cc1 (stereo unspecified) | -19 | 101* | -3 | 4 | 101* | 0
O=C(Nc1nc(NC(=O)c2ccco2)n(-c2ccccc2)n1)c1ccccc1 | 19 | 76 | 7 | 21 | 92* | -1
OC(c1ccccc1)(c1ccccc1)c1ccncc1 | -26 | -9 | -8 | 15 | -3 | -1
COC(=O)[C@@]1(Cc2ccc(OC)cc2)C2c3cc(C(=O)N4CCCC4)n(CCn4cc([N+](=O)[O-])nc4C)c3CC2CN1C(=O)c1ccccc1 (stereo partly specified) | . | -2 | . | . | 7 | .
CN1C(=O)/C(=C/c2ccccc2F)Sc2ccc(C(=O)NCC3CCCO3)cc21 (stereo unspecified) | 9 | -4 | 13 | -11 | 1 | 7
SMILES | PrP UTR inh | ugtP null kill | CCHFV vOTU inh | PrPC TRFRET | Sa RN4220 lethal | PfHsp40 yeast
O=[N+]([O-])c1cc([N+](=O)[O-])c2oc(-c3ccccc3)c(Br)c2c1O | -27 | 93* | . | . | 92* | 10
CCCCC1COCCS(=O)(=O)N1Cc1ccc(C)cc1 (stereo unspecified) | . | -9 | . | . | 5 | .
CCNC(=S)NNC(=O)c1csc2c1CCCC2 | -15 | 17 | . | . | 5 | -1
O=C(CC(Sc1ccc(Br)cc1)C(=O)O)c1ccc(F)cc1 (stereo unspecified) | . | 92* | 8 | 12 | 43 | 8
COc1ccc(Cl)cc1C(=O)OCC(=O)Nc1cccnc1Cl | -4 | 10 | -5 | -5 | 6 | -1
CO/N=C(\C(=O)N[C@@H]1C(=O)N2C(C(=O)O)=C(COC(N)=O)CS[C@H]12)c1ccco1 | -2 | . | 7 | 10 | . | 1
S=C(N/N=C/c1ccccc1Cl)Nc1ccccc1 | 3 | . | 5 | -4 | . | 1

Compound activity (PubChem)
